SMILES strings stand for the structures. Structures can show the parent of a compound that is named as a salt.

The assay concerns MOLM14. As to the kind of experiment: cell viability relative to vehicle control; higher = less cytotoxic. The conditions noted are these: 10 µM; SRSF2 genotype: SRSF2 wt/wt. The method in brief: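 After removal of identity-inconsistent compounds, the Selleck bioactive, kinase and epigenetic probe libraries were screened on CRISPR-edited mutant clones and isogenic wild-type clones of four leukaemia lines. Plates were 384-well, each well holding 2000 cells in 50 µL medium and receiving a single 10 µM acoustically dispensed dose. CellTiter-Glo luminescence was read 48 h later, after the supernatant was taken off. Genedata Screener was used to express viability as percent of the on-plate vehicle control.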
By cell viability is commonly meant a read-out of living cells in per cent, often relative to untreated cells. As for `COc1ccc2c(c1)c(CC(=O)OCC(=O)O)c(C)n2C(=O)c1ccc(Cl)cc1` [Acemetacin (Emflex)], the cell viability was determined as 98.6%.

On to `CC(c1cc2ccccc2s1)N(O)C(N)=O` (centres undefined) [Zileuton], for which the cell viability came to 98.1%.

Take `COc1ccc(C(=O)CC(=O)c2ccc(C(C)(C)C)cc2)cc1` [Avobenzone (Parsol 1789)]: the cell viability was 98.9%.

With `CNC(=O)[C@H](Cc1ccccc1)NC(=O)[C@H](CC(C)C)[C@H](CSc1cccs1)C(=O)NO` [Batimastat (BB-94)], the cell viability worked out at 98.5%.

Consider `Nc1ncnc2c1c(-c1cccc(OCc3ccccc3)c1)cn2C1CC(CN2CCCC2)C1` (centres undefined), for which the cell viability amounted to 55.1%.

In the case of `C=C1C[C@@]23CC[C@H]4[C@@](C)(CCC[C@@]4(C)C(=O)O)[C@@H]2CC[C@@H]1C3` [Kaurenoic acid], the cell viability was 103%.

Regarding `CC(C)[C@H](NC(=O)[C@H](CC(=O)O)NC(=O)[C@H](CCCCN)NC(=O)[C@@H](N)CCCN=C(N)N)C(=O)N[C@@H](Cc1ccc(O)cc1)C(=O)O` [Thymopentin], the cell viability stood at 91.6%.

As to `C=CC(=O)Nc1cccc(Nc2nc(Nc3ccc(NC4CN(CCF)C4)cc3OC)ncc2C(F)(F)F)c1`, the cell viability worked out at 10.4%.

Turning to `CC1(C)O[C@@H]2[C@@H](CO[C@@]3(COS(N)(=O)=O)OC(C)(C)O[C@@H]23)O1` [Topiramate], the cell viability came out at 105%.

Regarding `O=S(=O)(NCCSSCCNS(=O)(=O)c1cc(Cl)ccc1Cl)c1cc(Cl)ccc1Cl`, the cell viability came out at 48.8%.

For the compound `COC(=O)CCC(C)C1CCC2C3C(O)CC4CC(O)CCC4(C)C3CC(O)C12C` (centres undefined) [Methyl Cholate], the cell viability stood at 89%.

Regarding `COc1ccc(C2=NC(c3ccc(Cl)cc3)C(c3ccc(Cl)cc3)N2C(=O)N2CCNC(=O)C2)c(OC(C)C)c1` (centres undefined) [Nutlin-3b], the cell viability was 86.7%.

With `Clc1ncnc2nc[nH]c12` [6-Chloropurine], the cell viability amounted to 90.3%.

As for `CCC1=C[C@@H]2CN(C1)Cc1c([nH]c3ccccc13)[C@@](C(=O)OC)(c1cc3c(cc1OC)N(C)[C@H]1[C@@](O)(C(=O)OC)[C@H](OC(C)=O)[C@]4(CC)C=CCN5CC[C@]31[C@@H]54)C2` [Vinorelbine Tartrate], the cell viability amounted to 0.99%.

With `Cc1nccn1CC1CCc2c(c3ccccc3n2C)C1=O` (centres undefined) [Ondansetron hydrochloride (Zofran)], the cell viability was 98.9%.

Regarding `CC(C)=CCCC(C)(O)C1CCC2(C)C1C(O)CC1C3(C)CCC(O)C(C)(C)C3CCC12C` [(20S)-Protopanaxadiol], the cell viability amounted to 102%.

As to `C[C@@H]1O[C@@H](O[C@@H]2[C@@H](O)[C@H](OCCc3ccc(O)c(O)c3)O[C@H](CO)[C@H]2OC(=O)/C=C/c2ccc(O)c(O)c2)[C@H](O)[C@H](O)[C@H]1O` [Verbascoside], the cell viability was found to be 92.9%.

As for `C=C1C[C@@]23CC[C@H]4[C@@](C)(CCC[C@@]4(C)C(=O)O)[C@@H]2CC[C@]1(O[C@@H]1O[C@@H](CO)[C@@H](O)[C@H](O)[C@@H]1O[C@@H]1O[C@@H](CO)[C@@H](O)[C@H](O)[C@@H]1O)C3` [Steviolbioside], the cell viability came to 110%.

Turning to `CNc1ccc([N+](=O)[O-])c(Nc2ccc3[nH]ncc3c2)n1`, the cell viability worked out at 9.24%.

For the compound `CN(C)/N=N/c1[nH]cnc1C(N)=O` [Dacarbazine (DTIC-Dome)], the cell viability is 108%.

As for `Cc1ccc(CN(CC(O)COc2cccc3[nH]ccc23)C(C)(C)C)cc1` (centres undefined), the cell viability amounted to 74%.

On to `CN1CCN(C2=Nc3cc(Cl)ccc3Nc3ccccc32)CC1` [Clozapine (Clozaril)], for which the cell viability amounted to 106%.

Turning to `C[C@]1(O)C[C@@H](O)[C@@H]2C=CO[C@@H](O[C@@H]3O[C@H](CO)[C@@H](O)[C@H](O)[C@H]3O)[C@@H]21` [Leonuride], the cell viability is 101%.

As to `CCCCCCCCCC(C)O` (centres undefined) [2-Undecanol], the cell viability was 108%.

Consider `CC(C)(C)n1nc(-c2ccc(Cl)cc2)c2c(N)ncnc21`, for which the cell viability was 67.3%.

Regarding `Cc1cc(O)c(-c2ccc([C@@H](C)CN(C)C)cc2)c2c1[nH]c(=O)c1sccc12`, the cell viability amounted to 0.22%.

On to `CC1(C)CC[C@]2(C(=O)O)CC[C@]3(C)C(=CC[C@@H]4[C@@]5(C)CC[C@H](O)C(C)(C)[C@@H]5CC[C@]43C)[C@@H]2C1` [Oleanolic Acid (Caryophyllin)], for which the cell viability amounted to 94.7%.

Take `C[C@@H]1CC[C@@]2(OC1)O[C@H]1C[C@H]3[C@@H]4CC=C5C[C@@H](O[C@@H]6O[C@H](CO)[C@@H](O)[C@H](O)[C@H]6O)CC[C@]5(C)[C@H]4CC[C@]3(C)[C@H]1[C@@H]2C` [Trillin]: the cell viability is 93.2%.

As for `CCCCCCOC(=O)c1cc(=O)c(O)c2c(O)c(O)c(OC)cc2c1`, the cell viability came to 58.9%.

(Values after the supplement of paper PMC10981050.)
